From ChEMBL document CHEMBL3988442, “University of Dundee, Small-Polar-MMV Screening Library” (2021) come the findings set out here.

Values joined by “and” are separate entries in the source; they are usually repeats but may differ in a detail not shown here. Identical values can stand only once. In all, about 34,000 compounds went through this assay and about 290 (0.85%) showed an effect of 50% or more. Only a selection was taken, and strong results are over-represented in it overall.

For this assay, the system named is Plasmodium falciparum. As to the kind of experiment: Plasmodium falciparum sporozoite viability assay. It counts as functional, organism-based. More on the design: scale not given: in the data most compounds retested in dose-response had high values.

Consider `CC(C)(C)n1ncc2c(=O)n(CC(=O)NCc3ccccc3)cnc21`, for which the “Percent Effect” value (10 mM as filed; unlikely as a test dose) is 92.95% and 84.04%.

Regarding `COc1cccc(CSCC2=Nc3ccccc3S(=O)(=O)N2)c1`, the “Percent Effect” value was -15.51%.

For `CN(Cc1cccs1)C(=O)Cn1cc(NC(=O)C(C)(C)C)cn1`, the “Percent Effect” value was -1.695%.

On to `COCCOc1ccc(S(=O)(=O)Nc2cccc(O)c2F)cc1C`, for which, for the setting “10 mM as filed; unlikely as a test dose”, the “Percent Effect” value is 65.91% and 54.13%.

Take `OCC1CCCN1c1cc(NCc2ccccn2)ncn1` (configuration not stated): for the setting “10 mM as filed; unlikely as a test dose”, the “Percent Effect” value is -21.68% and -23.27%.

Regarding `CC(C)(C)NCc1ccc(OCc2ccc3c(c2)OCCO3)cc1.Cl`, for the setting “10 mM as filed; unlikely as a test dose”, the “Percent Effect” value was -36.62% and -27.49%.

On to `O=C1C(NCc2nnc3n2CCCC3)CCCN1c1ccccc1` (configuration not stated), for which the “Percent Effect” value is reported as 6.53%.

As for `O=C(O)c1cccc(S(=O)(=O)N2CCOc3ccccc32)c1`, the “Percent Effect” value turned out to be 8.824%.

Regarding `COc1ccc(-n2ncc3c2NC(=O)CSC3C(C)C)cc1` (configuration not stated), the “Percent Effect” value is on record as -10.71%.

With `CC(C)N(C)[C@@H]1CCN(S(C)(=O)=O)[C@H]1Cc1ccccc1`, the “Percent Effect” value is on record as 3.466%.

On to `Cc1cnn(CC2CCCN2C(=O)c2cc3ccccc3c(=O)[nH]2)c1` (configuration not stated), for which the “Percent Effect” value worked out at 2.755%.

With `CN(C)c1cc(C(=O)N2CCN(c3cc(C#N)ccn3)CC2)ccn1`, the “Percent Effect” value is on record as 0.09769%.

On to `CCOC[C@H]1CC[C@H]2[C@H](CCN2C(=O)c2cnccn2)O1`, for which the “Percent Effect” value is 7.105%.

With `COc1ccc(-c2cnc(N(C)C)nc2C2CNCCO2)cc1.Cl` (configuration not stated), the “Percent Effect” value came out at 3.932%.

With `c1ccc2sc(N3CCOC(Cn4cccn4)C3)nc2c1` (configuration not stated), the “Percent Effect” value came to 9.76%.

As for `CN(C)C(=O)CCNC(=O)Nc1sc2ccccc2c1Cl`, the “Percent Effect” value (10 mM as filed; unlikely as a test dose) was 44.04% and 58.57% and 53.39%.

On to `CC(C)(C)n1ncc2c1CCCC2NCc1ccc2c(c1)OCCO2` (configuration not stated), for which the “Percent Effect” value (10 mM as filed; unlikely as a test dose) is 101% and 99.54%.

For `CCOC(=O)CN1CCC2(CC1)CC(=O)c1ccc(OC)cc1O2`, the “Percent Effect” value is -0.03409%.

For `CC(C)C(NC(=O)Nc1ccccn1)c1cccs1` (configuration not stated), the “Percent Effect” value was 14.64%.

For `Cc1cc(-c2cnc(N3CCNC(=O)C3)nc2-c2sccc2C)on1`, the “Percent Effect” value is 7.472%.

For the compound `c1ccc2oc(CN3CCCC3Cn3cncn3)nc2c1` (configuration not stated), the “Percent Effect” value was 3.888%.

As to `Cc1csc(NC(=O)c2cnc(C3CCCN3)cn2)n1.Cl` (configuration not stated), the “Percent Effect” value (10 mM as filed; unlikely as a test dose) was 76.82% and 93.2% and 90.06%.

In the case of `Cc1nc(C)c(COc2ccc(S(=O)(=O)N(C)C)cc2)s1`, for the setting “10 mM as filed; unlikely as a test dose”, the “Percent Effect” value was 5.36% and 0% and 2.114%.

Turning to `O=C(CCCc1nc(-c2ccccc2)no1)N1CCN(CCO)CC1`, the “Percent Effect” value is given as 11.73%.

On to `Cc1nc[nH]c1CN1CCCC12CCN(c1nc3ccccc3s1)CC2`, for which, under “10 mM as filed; unlikely as a test dose”, the “Percent Effect” value was 73.34% and 82.13%.

As for `CCn1cnnc1C1CCN(C(=O)CCCOc2ccccc2)CC1`, for the setting “10 mM as filed; unlikely as a test dose”, the “Percent Effect” value is 42.92% and 40.5% and 58.13%.

For the compound `CN1C(=O)CCCC12CCCN(C(=O)c1ccoc1)C2` (configuration not stated), the “Percent Effect” value is given as 8.123%.

Take `Cc1ncc2c(n1)CN(Cc1nnc(-c3occc3C)o1)CC2`: the “Percent Effect” value (10 mM as filed; unlikely as a test dose) was 65.26% and 48.37% and 69.52%.

With `Brc1cccc(-c2nnc(CNCCn3cccn3)o2)c1`, the “Percent Effect” value was 2.399%.

Regarding `CC(C)NC(=O)C1CN(C(=O)Nc2ccc(F)cc2)CC12CCOCC2` (configuration not stated), the “Percent Effect” value was -6.778%.

Turning to `Cc1cc(C)n(C2CCN(Cc3nc4ccccc4n3C)CC2)n1`, the “Percent Effect” value stood at 1.623%.

With `C[C@]1(O)CN(CCO)CC[C@@H]1Oc1cccc(F)c1`, the “Percent Effect” value came out at 17.57%.

As to `CCN1CC2(CCOCC2)c2cc(NS(=O)(=O)CC)ccc21.O=C(O)C(F)(F)F`, the “Percent Effect” value is listed as 11.65%.

As for `COC(=O)CNC(=O)Cn1ccc2cccc(OC)c21`, where the note is “10 mM as filed; unlikely as a test dose”, the “Percent Effect” value was 53.7% and 45.8%.

For the compound `Nc1nc2c(c3c1C(=O)NC3=O)CCCC2`, the “Percent Effect” value (10 mM as filed; unlikely as a test dose) was -19.96% and -21.28%.

With `Cc1n[nH]c(C(=O)NCc2ccnc(OCC(F)(F)F)c2)c1Br`, the “Percent Effect” value was -2.803%.

With `CC(C)OCCCN(Cc1ccncc1)Cc1cc(F)cc(F)c1.Cl`, the “Percent Effect” value was 11.64%.

For the compound `Cc1ccc(CN2CCC3(CC2)CCN(C(=O)c2cccn2C)C3)cc1.O=C(O)C(F)(F)F`, the “Percent Effect” value was -1.664%.

Turning to `CNC(=O)C1CCN(Cc2nc(-c3ccc(SC)cc3)oc2C)C1` (configuration not stated), the “Percent Effect” value (10 mM as filed; unlikely as a test dose) was -17.68% and 5.16% and 2.023%.

Take `CC(C)(O)CN1CCN(C(=O)COCc2ccccc2Cl)CC1`: under “10 mM as filed; unlikely as a test dose”, the “Percent Effect” value is 71.26% and 47.5% and 53.2%.

With `CC(=O)Nc1ncc(S(=O)(=O)Nc2ccc3c(c2)OCCO3)s1`, the “Percent Effect” value (10 mM as filed; unlikely as a test dose) is 98.04% and 98.83%.

`Cc1ncncc1C(=O)N1CCOC(C)(C(=O)NC2CCCC2)C1` (configuration not stated): the “Percent Effect” value was 12.89%.

As for `CC(C)(C)c1cn2nc(N3CCCC3Cn3cncn3)sc2n1` (configuration not stated), under “10 mM as filed; unlikely as a test dose”, the “Percent Effect” value was -5.183% and 4.187% and 0.2303%.

For the compound `CCn1c(C)nc2cc(NC(=O)C3CN(C(C)=O)C3)ccc21`, the “Percent Effect” value was -0.5895%.

For the compound `CCc1nc(CN2CCN(CC(O)c3ccccc3)CC2)no1` (configuration not stated), the “Percent Effect” value (10 mM as filed; unlikely as a test dose) is 4.576% and 5.713% and -3.353%.

Regarding `CC(C)(C)n1ncc2c1CCCC2NCc1cccc2c1OCCO2` (configuration not stated), where the note is “10 mM as filed; unlikely as a test dose”, the “Percent Effect” value is 39.28% and 33.56% and 65.68%.

For the compound `O=C(Nc1ccc(Cl)cc1)c1nn(C2CCS(=O)(=O)C2)c2c1CCCC2` (configuration not stated), the “Percent Effect” value (10 mM as filed; unlikely as a test dose) is -17.96% and -20.43%.
